The results in this text go back to PubChem BioAssay (NCATS).

Inconclusive results are not listed. Active and inactive are the calls of the source. Calls come from the whole dose curve; as a rule, active = well fitted curve in the direction sought with a large enough effect; inconclusive = small, poorly fitted or top-dose-only effect, or another doubt; inactive = no such curve, though single readings can be large; an effect the other way counts as inactive or inconclusive.

The target in assay [1] is Calcium and integrin-binding protein 1 (Homo sapiens) (UniProt Q99828). In words: Primary qHTS for Identification of Calcium Integrin Binding Protein 1 (CIB1) Competitor (AID 1508620).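 Note: GST tagged CIB1 binding a fluorescein labelled alphaIIb integrin peptide tracer; top concentration of the series differs between compounds.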 In a few lines: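 CIB1-GST (1 uM final) and compound incubated 15 min at room temperature before adding FITC-alphaIIb peptide tracer (100 nM final). Competition for binding read by fluorescence polarization (ex 480, em 540) after another 15 min at room temperature.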
Chain of Calcium and integrin-binding protein 1 (Homo sapiens) (Q99828 whole entry, looked up): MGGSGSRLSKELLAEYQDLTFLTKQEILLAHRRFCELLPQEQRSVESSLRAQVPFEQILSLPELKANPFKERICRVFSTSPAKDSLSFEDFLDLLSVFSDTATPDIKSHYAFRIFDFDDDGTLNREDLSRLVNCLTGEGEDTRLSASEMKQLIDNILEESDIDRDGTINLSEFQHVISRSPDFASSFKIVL

Assay [2] in a line: Primary qHTS for inhibitors of nuclear receptor binding SET domain protein 2 (NSD2) in an isogenic RCH-ACV NSD2 p.E1099K mutant (9B) (AID 1645876). Note: nearly all actives have a fitted effect of over 70% in size. Note: potency is the fitted concentration of half-maximal effect.
Assay [3] addresses Glutathione peroxidase 1 (Homo sapiens) (UniProt P07203). In words: Primary qHTS Assay for Inhibitors of Recombinant Selenoprotein Glutathione Peroxidase 1 (GPX1) (AID 1845191). Note: nearly all actives have a fitted effect of over 65% in size. The method, boiled down: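 NADPH consumption tracked by fluorescence at 340/450 nm between t=0 and t=15 min, room temperature. Final mix: 10 nM GPX1, 100 nM glutathione reductase, 1 mM GSH, 0.5 mM NADPH, 0.5 mM cumene hydroperoxide, 0.01% BSA; 30 min compound–enzyme preincubation.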
(In qHTS, concentration-response curves come from the screen itself.)

A short description of assay [4]: Primary qHTS for inhibitors of nuclear receptor binding SET domain protein 2 (NSD2) in an RCH-ACV wild type WT cells (2C) (AID 1645877). Note: potency is the fitted concentration of half-maximal effect; nearly all actives have a fitted effect of over 70% in size.
Assay [5] has as its target Phospholipid hydroperoxide glutathione peroxidase GPX4 (Homo sapiens) (UniProt P36969). In words: Primary qHTS Assay for Inhibitors of Recombinant Selenoprotein Glutathione Peroxidase 4 (GPX4) (AID 1845192). Note: nearly all actives have a fitted effect of over 65% in size. Note: potency is the fitted concentration of half-maximal effect. The settings on record: outcome: dose series up to 50 µM unless noted. In a few lines: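 NADPH consumption followed by fluorescence at 340/450 nm, t=0 and after 15 min at room temperature. Reaction started with cumene hydroperoxide (0.5 mM final) after 30 min compound–GPX4 preincubation; final 200 nM GPX4, 100 nM GR, 1 mM GSH, 0.5 mM NADPH.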

The target in assay [6] is Luciferin 4-monooxygenase (Photinus pyralis) (UniProt P08659). In words: Primary firefly luciferase (FLuc) qHTS assay for identification of artifact compounds. (AID 1845220). Note: nearly all actives have a fitted effect of over 60% in size. The method, boiled down:
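FLuc 10 nM; luciferin 10 uM; ATP 10 uM; Tris-acetate pH 7.6, Mg-acetate 10 mM; 15 min RT preincubation; 5 min reaction; luminescence.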

Assay [7] is described as follows: Primary fluorescence-based thiol-reactive (MSTI) qHTS assay for identification of artifact compounds. (AID 1845221). Note: nearly all actives have a fitted effect of over 65% in size. Note: potency is the fitted concentration of half-maximal effect. The method, boiled down:
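A multi-concentration qHTS design tested compounds against 4 uM MSTI, pH 7.4 phosphate-buffered saline. Plates were protected from light for 1 h at room temperature before imaging fluorescence.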

The subject of assay [8] is Nanoluciferase (engineered Oplophorus gracilirostris luciferase). In words: Primary Nanoluciferase (NLuc) qHTS assay for identification of artifact compounds. (AID 1845222).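 Note: NLuc secreted into diluted conditioned medium of S16 cells.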 In a few lines:
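NLuc from S16 cell medium (1:55) plus test compounds, 15 min, room temperature. Luminescence after Nano-Glo (1:100) addition, 5 min.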

Assay [9] has as its system C33A. In words: Primary qHTS to identify gynecologic anti-cancer compounds using libraries of approved drugs and bioactive compounds (AID 1345084). Note: nearly all actives have a fitted effect of over 55% in size. Note: potency is the fitted concentration of half-maximal effect. As to conditions: Gynecologic cancer cell panel viability, ATPlite luminescence, 48 h; series mostly up to 57.5 µM. In a few lines: (§1)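 ATP-based viability (ATPlite), 1,000 cells/well, 16 h pre-incubation, 48 h compound at 37 C, 5% CO2, 15 min RT before read.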

For assay [10], the system named is CASKI. Described as above. As to conditions: Gynecologic cancer cell panel viability, ATPlite luminescence, 48 h; series mostly up to 57.5 µM. The method, boiled down: as §1
On the technique in general: ATP-based viability assays read luminescence as a measure of living cells.

For assay [11], the system named is Es-2. The assay is described as above. The settings on record: Gynecologic cancer cell panel viability, ATPlite luminescence, 48 h; series mostly up to 57.5 µM. In a few lines:
as §1

In assay [12] the test system is HeLa. Described as above. As to conditions: Gynecologic cancer cell panel viability, ATPlite luminescence, 48 h; series mostly up to 57.5 µM. The method, boiled down: as §1
Assay [13] deals with Hek293T. The assay is described as above. As to conditions: Gynecologic cancer cell panel viability, ATPlite luminescence, 48 h, control line for the selectivity index; series mostly up to 57.5 µM. The method, boiled down:
as §1

Assay [14] deals with JEG-3. The description is as above. As to conditions: Gynecologic cancer cell panel viability, ATPlite luminescence, 48 h; series mostly up to 57.5 µM. In a few lines:
as §1

The subject of assay [15] is Tov112D. The assay is described as above. As to conditions: Gynecologic cancer cell panel viability, ATPlite luminescence, 48 h; series mostly up to 57.5 µM. The method, boiled down: as §1
Assay [16] relates to Zika virus NS2B-NS3 protease (linked construct). In words: Primary screen NINDS Rhodamine qHTS for Zika virus inhibitors (AID 1347160). Note: nearly all actives have a fitted effect of over 55% in size. Note: potency is the fitted concentration of half-maximal effect. The method, boiled down: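 Aprotinin served as in-plate control. Conditions: 25 nM linked NS2B-NS3, pH 8.0 Tris buffer, titrated compounds, 15 min preincubation and 15 min reaction with 1.5 microM Rhod110 substrate at room temperature.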
Assay [17] can be described thus: Primary redox qHTS assay for identification of artifact compounds. (AID 1845223). In a few lines:
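Redox-cycling detection via DTT (250 uM final) oxidation coupled to Amplex Red (25 uM)/HRP (250 mU/mL) in HBSS. 15 min preincubation plus 30 min after DTT, room temperature. Ex/Em 525/598 nm; 4-parameter Hill fit against DMSO and 10 uM DA3003.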

Assay [18] deals with Tov-21-G. In words: Primary qHTS to identify gynecologic anti-cancer compounds using libraries of approved drugs and bioactive compounds (AID 1345084). Note: nearly all actives have a fitted effect of over 55% in size. Note: potency is the fitted concentration of half-maximal effect. As to conditions: Gynecologic cancer cell panel viability, ATPlite luminescence, 48 h; series mostly up to 57.5 µM. The method, boiled down:
as §1

Assay [19] has as its system OV90. The assay is described as above. The settings on record: Gynecologic cancer cell panel viability, ATPlite luminescence, 48 h; series mostly up to 57.5 µM. The method, boiled down:
as §1

The test system of assay [20] is PA-1. The description is as above. The settings on record: Gynecologic cancer cell panel viability, ATPlite luminescence, 48 h; series mostly up to 57.5 µM. In a few lines: as §1

Chain of Phospholipid hydroperoxide glutathione peroxidase GPX4 (Homo sapiens) (P36969 whole entry, looked up): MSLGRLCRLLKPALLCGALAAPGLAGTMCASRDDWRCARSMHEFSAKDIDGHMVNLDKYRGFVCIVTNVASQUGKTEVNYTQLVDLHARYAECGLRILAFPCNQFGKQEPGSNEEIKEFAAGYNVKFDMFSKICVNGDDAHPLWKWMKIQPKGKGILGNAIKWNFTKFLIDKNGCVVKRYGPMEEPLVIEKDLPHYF
Chain of Glutathione peroxidase 1 (Homo sapiens) (P07203 whole entry, looked up): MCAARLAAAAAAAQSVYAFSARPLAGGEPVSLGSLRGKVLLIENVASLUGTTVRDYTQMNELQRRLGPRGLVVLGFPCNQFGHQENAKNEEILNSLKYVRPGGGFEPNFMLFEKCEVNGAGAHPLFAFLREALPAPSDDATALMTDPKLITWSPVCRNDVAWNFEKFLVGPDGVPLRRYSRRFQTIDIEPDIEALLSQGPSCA

With `COc1cc([C@@H](CC(=O)O)c2ccc(C)c(CN3C[C@@H](C)Oc4ccccc4S3(=O)=O)c2)cc2nnn(C)c12`, in assay [1], the outcome was inactive. The Potency entry in [2] and in assay [3] was “inactive” in each case.
For the compound `CC[C@H](CO)Nc1nc(Nc2cccc(-c3ccccn3)c2)c2ncn(C(C)C)c2n1`, the result in [1] was inactive. For the same compound, the Potency in assay [4] was 16.3 µM (active). The Potency result in assay [5], in assay [6], in [7], in assay [8], in [9] and in [10] was “inactive” in each case. Besides, the Potency result in assay [11], in [12], in assay [13], in assay [14] and in assay [15] was “inactive” in each case.
Consider `CCN1CCN(Cc2ccc(-c3cc4c(NC(C)c5ccccc5)ncnc4[nH]3)cc2)CC1` (centres undefined), for which the Potency result in assay [16], in assay [6], in assay [7], in assay [17], in assay [9] and in assay [11] was “inactive” throughout. The Potency result in assay [12], in assay [13] and in assay [14] was “inactive” each time. Moreover, in [1], the outcome was inactive. In addition, the Potency is 4.59 µM (active) in [2], 5.78 µM (active) in assay [4], 14.3 µM (active) in [5] and 4.47 µM (active) in assay [18].
With `COc1cc(O)c(C(=O)CCc2ccc(O)cc2)c(O[C@@H]2O[C@H](CO)[C@@H](O)[C@H](O)[C@H]2O)c1`, the result in assay [1] was inactive. The Potency entry in assay [3], in [5], in assay [6], in assay [8], in [17] and in assay [9] was “inactive” in each case. In addition, the Potency result in assay [10], in assay [12], in assay [14], in [19], in [18] and in assay [15] was “inactive” each time. Besides, the Potency in assay [7] is 9.22 µM (active).
On to `CC(C)[C@@H](C)/C=C/[C@@H](C)[C@H]1CC[C@H]2C3=CC=C4C[C@@H](O)CC[C@]4(C)C3=CC[C@]12C`, for which the Potency result in assay [16], in assay [3], in [5], in [6], in assay [7] and in assay [9] was “inactive” throughout. The Potency entry in assay [10], in [11], in [12], in assay [13], in [14] and in assay [19] was “inactive” in each case. Also, the Potency entry in assay [20], in [18] and in assay [15] was “inactive” each time. The result in assay [1] was inactive.
As to `Cc1ccc(C2(COC(=O)C(C)C)CO2)c(OC(=O)C(C)C)c1` (centres undefined), the Potency entry in assay [16], in assay [5], in assay [6], in assay [7], in assay [8] and in assay [9] was “inactive” each time. The Potency result in assay [10], in assay [11], in assay [12], in assay [13], in [14] and in assay [19] was “inactive” each time. The Potency entry in [20], in [18] and in assay [15] was “inactive” throughout. For the same compound, the outcome in assay [1] was inactive.
Consider `CC1CCN(C(c2ccc(F)cc2)c2ccc(C(C)C(=O)O)cc2-c2ccc(C(F)(F)F)cc2)CC1` (centres undefined), for which the figures for the Potency in assay [16], in [2] and in assay [4] were 3.16 µM (active), 14.5 µM (active) and 11.5 µM (active), respectively. In [1], the outcome was inactive. For the same compound, the Potency entry in [3], in [5], in assay [6], in assay [7], in [8] and in assay [17] was “inactive” throughout. Further, the Potency entry in assay [9], in assay [10], in [11], in assay [14], in assay [19] and in assay [20] was “inactive” each time. Also, the Potency result in assay [18] and in assay [15] was “inactive” each time.
